Source: the supplement of paper PMC6897291

System: RIVA
Test: growth inhibition by drug plus 177Lu-lilotomab satetraxetan (1 - RLU/untreated control) (fraction); higher = stronger inhibition
Conditions: 177Lu-lilotomab satetraxetan 0.5 ug/ml
Procedure: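 RIVA (RI-1) ABC-DLBCL cells were pretreated or not for 18 h with 0.5 ug/ml 177Lu-lilotomab satetraxetan (600 MBq/mg), washed and seeded (3000 cells/well) on 384-well plates pre-printed with the Selleck Cambridge Cancer Compound library. Viability was read by RealTime-Glo luminescence on days 3-6 after seeding. Effect = 1 - RLU/mean RLU of the 48 untreated no-drug control wells per plate; Bliss score = (M-E)/(1-Fa).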

## CN(C)CCN(C)CCc1ccc(Cl)c(Cl)c1
10 nM, time (day): 3
  growth inhibition by drug plus 177Lu-lilotomab satetraxetan: 0.215
10 nM, time (day): 4
  growth inhibition by drug plus 177Lu-lilotomab satetraxetan: 0.408
10 nM, time (day): 5
  growth inhibition by drug plus 177Lu-lilotomab satetraxetan: 0.459
10 nM, time (day): 6
  growth inhibition by drug plus 177Lu-lilotomab satetraxetan: 0.48
100 nM, time (day): 3
  growth inhibition by drug plus 177Lu-lilotomab satetraxetan: 0.0519
100 nM, time (day): 4
  growth inhibition by drug plus 177Lu-lilotomab satetraxetan: 0.192
100 nM, time (day): 5
  growth inhibition by drug plus 177Lu-lilotomab satetraxetan: 0.22
100 nM, time (day): 6
  growth inhibition by drug plus 177Lu-lilotomab satetraxetan: 0.211

## O=P1(N(CCCl)CCCl)NCCCO1 (stereo not given) [Cyclophosphamide monohydrate]
10 nM, time (day): 3
  growth inhibition by drug plus 177Lu-lilotomab satetraxetan: 0.338
10 nM, time (day): 4
  growth inhibition by drug plus 177Lu-lilotomab satetraxetan: 0.47
10 nM, time (day): 5
  growth inhibition by drug plus 177Lu-lilotomab satetraxetan: 0.502
10 nM, time (day): 6
  growth inhibition by drug plus 177Lu-lilotomab satetraxetan: 0.506
100 nM, time (day): 3
  growth inhibition by drug plus 177Lu-lilotomab satetraxetan: 0.305
100 nM, time (day): 4
  growth inhibition by drug plus 177Lu-lilotomab satetraxetan: 0.403
100 nM, time (day): 5
  growth inhibition by drug plus 177Lu-lilotomab satetraxetan: 0.426
100 nM, time (day): 6
  growth inhibition by drug plus 177Lu-lilotomab satetraxetan: 0.394

## Cc1ccccc1-n1c(Cn2cnc3c(N)ncnc32)nc2cccc(C)c2c1=O
10 nM, time (day): 3
  growth inhibition by drug plus 177Lu-lilotomab satetraxetan: 0.471
10 nM, time (day): 4
  growth inhibition by drug plus 177Lu-lilotomab satetraxetan: 0.529
10 nM, time (day): 5
  growth inhibition by drug plus 177Lu-lilotomab satetraxetan: 0.546
10 nM, time (day): 6
  growth inhibition by drug plus 177Lu-lilotomab satetraxetan: 0.556
100 nM, time (day): 3
  growth inhibition by drug plus 177Lu-lilotomab satetraxetan: 0.375
100 nM, time (day): 4
  growth inhibition by drug plus 177Lu-lilotomab satetraxetan: 0.45
100 nM, time (day): 5
  growth inhibition by drug plus 177Lu-lilotomab satetraxetan: 0.472
100 nM, time (day): 6
  growth inhibition by drug plus 177Lu-lilotomab satetraxetan: 0.479

## C[C@]12CCC(=O)C(O)=C1CC[C@@H]1[C@@H]2CC[C@]2(C)C(=O)CC[C@@H]12 [Formestane]
10 nM, time (day): 3
  growth inhibition by drug plus 177Lu-lilotomab satetraxetan: 0.476
10 nM, time (day): 4
  growth inhibition by drug plus 177Lu-lilotomab satetraxetan: 0.532
10 nM, time (day): 5
  growth inhibition by drug plus 177Lu-lilotomab satetraxetan: 0.553
10 nM, time (day): 6
  growth inhibition by drug plus 177Lu-lilotomab satetraxetan: 0.549
100 nM, time (day): 3
  growth inhibition by drug plus 177Lu-lilotomab satetraxetan: 0.447
100 nM, time (day): 4
  growth inhibition by drug plus 177Lu-lilotomab satetraxetan: 0.508
100 nM, time (day): 5
  growth inhibition by drug plus 177Lu-lilotomab satetraxetan: 0.53
100 nM, time (day): 6
  growth inhibition by drug plus 177Lu-lilotomab satetraxetan: 0.533

## O=C(O)c1nn(Cc2ccc(Cl)cc2Cl)c2ccccc12 [Lonidamine]
10 nM, time (day): 3
  growth inhibition by drug plus 177Lu-lilotomab satetraxetan: 0.616
10 nM, time (day): 4
  growth inhibition by drug plus 177Lu-lilotomab satetraxetan: 0.624
10 nM, time (day): 5
  growth inhibition by drug plus 177Lu-lilotomab satetraxetan: 0.644
10 nM, time (day): 6
  growth inhibition by drug plus 177Lu-lilotomab satetraxetan: 0.656
100 nM, time (day): 3
  growth inhibition by drug plus 177Lu-lilotomab satetraxetan: 0.309
100 nM, time (day): 4
  growth inhibition by drug plus 177Lu-lilotomab satetraxetan: 0.446
100 nM, time (day): 5
  growth inhibition by drug plus 177Lu-lilotomab satetraxetan: 0.459
100 nM, time (day): 6
  growth inhibition by drug plus 177Lu-lilotomab satetraxetan: 0.45
